The text below walks through data of PubChem BioAssay (NCATS).

Results filed as inconclusive are left out. Active and inactive are the calls of the source. Unless noted, the call rests on the fitted dose curve; in most records, active means well fitted curve in the direction sought with a large enough effect; inconclusive means small, poorly fitted or top-dose-only effect, or another doubt; inactive means no such curve, though single readings can be large; an effect the other way counts as inactive or inconclusive.

Assay [1] has as its target Aldehyde dehydrogenase, mitochondrial (Homo sapiens) (UniProt P05091). Kind of assay: qHTS for Inhibitors of the Aldehyde Dehydrogenase Family (ALDH2) Confirmatory screens (AID 2061303; active means well fitted inhibition curve with a large enough effect; title and protocol of this record describe different tests; further: nearly all actives have a fitted effect of over 45% in size; further: potency means the concentration at half of the fitted maximal effect). (In qHTS, concentration-response curves come from the screen itself.)
Assay [2] can be described thus: qHTS for Inhibitors of the Aldehyde Dehydrogenase Family (ALDH1A2, ALDH1A3, ALDH2, ALDH3A1) (AID 2061307). Further: nearly all actives have a fitted effect of over 50% in size. On Potency: test system not described further here; potency means the concentration at half of the fitted maximal effect.
In assay [3] the target is Aldehyde dehydrogenase, mitochondrial (Homo sapiens) (UniProt P05091). Kind of assay: qHTS for Inhibitors of the Aldehyde Dehydrogenase Family (ALDH2) Primary screen (AID 2061308). Further: nearly all actives have a fitted effect of over 55% in size. Further: potency means the concentration at half of the fitted maximal effect.
The target of assay [4] is Retinaldehyde dehydrogenase 3 (Homo sapiens) (UniProt P47895). Kind of assay: qHTS for Inhibitors of the Aldehyde Dehydrogenase Family (ALDH1A3) Confirmatory screens (AID 2061311). Further: nearly all actives have a fitted effect of over 60% in size. Further: potency means the concentration at half of the fitted maximal effect.
Assay [5] addresses Aldehyde dehydrogenase 1A1 (Homo sapiens) (UniProt P00352). Description: qHTS for Inhibitors of the Aldehyde Dehydrogenase Family (ALDH1A1) Confirmatory screens (AID 2061316). Further: nearly all actives have a fitted effect of over 65% in size. Further: potency means the concentration at half of the fitted maximal effect.
Assay [6] concerns the target Retinaldehyde dehydrogenase 3 (Homo sapiens) (UniProt P47895). Kind of assay: qHTS for Inhibitors of the Aldehyde Dehydrogenase Family (ALDH1A3) Primary screen (AID 2061315). Further: potency means the concentration at half of the fitted maximal effect.
In assay [7] the target is Retinal dehydrogenase 2 (Homo sapiens) (UniProt O94788). Description: qHTS for Inhibitors of the Aldehyde Dehydrogenase Family (ALDH1A2) Confirmation screens (AID 2061314). Further: nearly all actives have a fitted effect of over 65% in size. Further: potency means the concentration at half of the fitted maximal effect.
The target of assay [8] is Retinaldehyde dehydrogenase 3 (Homo sapiens) (UniProt P47895). Description: qHTS for Inhibitors of the Aldehyde Dehydrogenase Family (ALDH1A3) Validation screen (AID 2061312). Further: nearly all actives have a fitted effect of over 45% in size.
Assay [9] is described as follows: BET inhibitor-based combinations targeting novel dependencies in MECOM-rearranged (r) AML: AML-191 cell line (AID 2202236; further: potency means the concentration at half of the fitted maximal effect; nearly all actives have a fitted effect of over 35% in size). The procedure, abridged: (§1)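 500 cells/well; 11-pt dose curve; 48 h, standard incubator; CellTiter-Glo luminescence after 15 min RT; DMSO/empty-well normalization; AUC plus Z-AUC (mean-centered within each line).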
Assay [10] in a line: BET inhibitor-based combinations targeting novel dependencies in MECOM-rearranged (r) AML: AML-194 cell line (AID 2202237; further: potency means the concentration at half of the fitted maximal effect; nearly all actives have a fitted effect of over 40% in size). The procedure, abridged:
as §1

For the compound `O=C(Nc1ccc(Cl)c(Cl)c1)Nc1nnc(NC2CCNCC2)s1`, the Potency entry in [1], in assay [2], in assay [3] and in [5] was “inactive” each time. Besides, the Potency in assay [4] is 11.3 µM (active).
With `O=C1c2ccccc2NC(c2ccc(Br)o2)N1O` (centres undefined), the Potency in assay [1] was 5.04 µM (active); in assay [2], 10.1 µM (active); in assay [3] it was 1.41 µM (active); in assay [4], 7.12 µM (active); in assay [5], 1.79 µM (active).
As for `COc1ccc(OC)c(-c2nnc3n2N=C(c2ccc(OC)c(OCC4CC4)c2)CS3)c1`, the Potency result in assay [1], in assay [2], in assay [3], in assay [4] and in [6] was “inactive” each time. Besides, the Potency in assay [5] is 2.25 µM (active).
As to `CNc1oc(-c2cccc(-c3ccccc3)c2)nc1C#N`, the Potency is 15.8 µM (active) in assay [1], 17.8 µM (active) in [2] and 25.1 µM (active) in assay [4]. For the same compound, the Potency entry in [3], in [6] and in assay [5] was “inactive” in each case.
`Cc1cccc(C)c1-n1c(SCC(=O)NCCCCCC(=O)O)nnc1-c1cccc([S+](=O)([O-])N2CCCC2)c1`: the Potency result in assay [1], in assay [2], in assay [3], in assay [4], in [6] and in assay [5] was “inactive” throughout.
`Cc1ccc(C)c(SC2=NS(=O)(=O)c3ccccc32)c1`: the Potency entry in [1], in [2], in [3], in [4], in assay [6] and in [5] was “inactive” in each case.
For the compound `O=C(Nc1ncc(Cc2ccc(C(F)(F)F)cc2)s1)c1ncc(-c2ccccc2)[nH]1`, the Potency entry in assay [1], in assay [2], in [3], in assay [7] and in assay [6] was “inactive” each time.
As to `CC1(C)S[C@@H]2[C@H](NC(=O)[C@H](NC(=O)N3CCN(S(C)(=O)=O)C3=O)c3ccccc3)C(=O)N2[C@H]1C(=O)O`, the Potency entry in assay [1], in assay [2], in assay [3], in assay [8], in assay [7] and in [6] was “inactive” in each case. Further, the Potency entry in assay [5] is “inactive”.
On to `N=c1c2c(ncn1-c1ccccc1)Oc1ccc3ccccc3c1C2c1ccc2c(c1)CCO2` (centres undefined), for which the Potency is 14.1 µM (active) in assay [1], 7.08 µM (active) in [2], 15.8 µM (active) in assay [4] and 31.6 µM (active) in assay [5]. Further, the Potency result in [3] and in assay [6] was “inactive” in each case.
As for `O=C(Nc1ccc2ccccc2c1)Nc1nnc(-c2cccnc2)s1`, the Potency entry in assay [1], in assay [2], in assay [3] and in assay [6] was “inactive” in each case. Besides, the Potency in assay [7] was 12.7 µM (active).
Take `FC(F)(F)c1ccccc1-c1nc(NCc2ccc(Cl)cc2)c2ccccc2n1`: the Potency entry in [1], in assay [2], in assay [3], in assay [4], in [6] and in assay [5] was “inactive” each time.
Consider `CC(=O)N1CCN(C(=S)Nc2cc(C)ccn2)CC1`, for which the Potency result in assay [1], in [2], in [3], in [7] and in [6] was “inactive” each time.
On to `Cc1ccc(OCCn2c(CCNC(=O)CCc3ccc(N)cc3)nc3ccccc32)cc1`, for which the Potency entry in assay [1], in assay [2], in [3], in assay [7] and in assay [6] was “inactive” in each case.
Take `O=C(O)c1ccc(-n2cccc2/C=C2\SC(=O)N(Cc3ccccc3Cl)C2=O)cc1`: the Potency entry in assay [1], in assay [3] and in [6] was “inactive” in each case. The Potency in [2] was 7.12 µM (active); in assay [7], 5.65 µM (active).
With `CCOc1ccc(C(=O)Nc2ccc(-c3nc4ccccc4[nH]3)cc2)cc1`, the Potency entry in assay [1], in [2], in [3], in assay [4], in assay [6] and in assay [5] was “inactive” each time.
As for `COc1cccc(CNc2ccc([S+](=O)([O-])Nc3cc4ccccc4s3)cc2)c1O`, the Potency entry in [1], in [2], in [3], in [6] and in [5] was “inactive” throughout. The Potency in assay [4] was 11.3 µM (active).
Regarding `O=C(c1ccc(-c2cc(O)c3ncccc3c2)cc1)N1CCNCC1`, the Potency result in [1], in assay [2], in assay [3], in assay [6] and in [5] was “inactive” throughout. In [4], the Potency is 11.3 µM (active).
Turning to `CCc1c(C)sc(NC(=O)C2CCCCC2C(=O)O)c1C(N)=O` (centres undefined), the Potency result in assay [1], in assay [2], in [3], in [7] and in [6] was “inactive” in each case.
In the case of `CCN(CC)c1cc2c(cc1S(=O)(=O)Nc1ccc(C)c(C)c1)CCC(=O)N2`, the Potency entry in assay [1], in assay [2], in assay [3], in assay [7] and in assay [6] was “inactive” each time.
As for `O=C(O)c1cccc(-n2cccc2)c1`, the Potency entry in assay [1], in [2], in [3], in [4], in [6] and in assay [5] was “inactive” throughout.
With `Cc1cc(C)cc(C(=O)NOCCCCCC(=O)NO)c1`, the Potency entry in [1], in assay [2], in assay [3] and in assay [7] was “inactive” throughout. In addition, in assay [6], the Potency was 6.31 µM (active).
On to `CC(=O)N(O)CCCCCN1C(=O)CCC1=O`, for which the Potency result in [1], in assay [2], in assay [3], in assay [4], in assay [6] and in [5] was “inactive” each time.
As to `Fc1cc(Nc2nc(-c3ccncc3)nc3ccccc23)ccc1N1CCNCC1`, the Potency result in [1], in assay [2], in assay [3], in [7] and in assay [6] was “inactive” throughout.
On to `O=C1c2ccccc2C(=O)N1c1ncccc1O`, for which the Potency result in assay [1], in assay [2], in assay [3], in assay [4], in [6] and in assay [5] was “inactive” each time.
As for `CN(C)CCCNc1ncnc2ccc(-c3ccc4c(c3)OCO4)cc12`, the Potency result in assay [1], in assay [2], in [3], in assay [4], in assay [6] and in [5] was “inactive” each time.
On to `O=C(NCCc1nc2ccccc2n1CCOc1cccc(Br)c1)C1CCCCC1`, for which the Potency entry in assay [1], in assay [2], in assay [3], in assay [7] and in [6] was “inactive” throughout.
Regarding `CCN(CC)CCOc1ccc(/C(=C(\Cl)c2ccccc2)c2ccccc2)cc1`, the Potency result in assay [1], in assay [2], in [3], in assay [8], in assay [7] and in assay [6] was “inactive” in each case. Also, the Potency result in assay [5] was “inactive”. Moreover, the values for the Potency in assay [9] and in [10] were 18.6 µM (active) and 23.5 µM (active), respectively.
